These results are taken from PubChem BioAssay (NCATS).

Several values for one entry are separate records, joined by “and”; a condition that tells them apart may be missing. Equal entries are not always repeated. Records with an inconclusive call do not appear. Activity calls are given as the source filed them. Unless noted, calls follow the shape of the dose curve; as a rule, active = well fitted curve in the direction sought with a large enough effect; inconclusive = small, poorly fitted or top-dose-only effect, or another doubt; inactive = no such curve, though single readings can be large; an effect the other way counts as inactive or inconclusive. Some results are limits rather than exact numbers.

Assay [1] can be described thus: AP1 Signaling Pathway (AID 357; active = well fitted curve in either direction with a large enough effect, not every such curve was filed as active;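 also: ME-180 reporter cells stimulated with EGF at its EC50 level; % is scaled to controls: 0 for no effect and ±100 for the full control effect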). Particulars: ME-180 AP-1-bla reporter, EGF-induced, beta-lactamase ratio, 5 h. In a few lines:
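First, ME-180 AP-1-bla cells were cultured overnight at 37 °C in low-serum Opti-MEM. Next, titrated compounds with EC50 EGF were incubated 5 hours. Finally, CCF4 was added for 2.5 hours and the 460/530 nm ratio recorded.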

In assay [2] the target is Cytochrome P450 1A2 (Homo sapiens) (UniProt P05177). Put plainly: p450-cyp1a2 (AID 410; calls by dose curve). As to conditions: recombinant CYP1A2, luciferin-ME demethylation, luminescence; series mostly up to 57 µM. Put shortly:
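O-Demethylation of luciferin 6' methyl ether by human CYP1A2 is monitored as luciferase luminescence. Substrate sits at Km (100uM); enzyme is 20nM. Values are scaled to 57 uM furafylline as maximal inhibition.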

The nature of assay [3]: Stat Signaling Pathway (AID 446; active = well fitted curve in either direction with a large enough effect, not every such curve was filed as active;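 also: ME-180 cervical cancer cells given 40 pM IL-6 alongside compound; SIE-controlled beta-lactamase reporter measured as 460/530 nm FRET emission ratio; % is scaled to controls: 0 for no effect and ±100 for the full control effect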). Particulars: ME-180 (cervical carcinoma) SIE beta-lactamase reporter, IL-6 stimulated, 5 h. In a few lines: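 FRET read-out (405 nm excitation, 460/530 nm emission) of a beta-lactamase reporter under a STAT-inducible element in ME-180 cervical carcinoma cells. Cells with compound receive 40 pM IL-6 for 5 h. Values are normalised to AC90 stimulation and AC90 JAK-inhibitor controls.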

For assay [4], the target named is Mitogen-activated protein kinase 10 (Mus musculus) (UniProt Q61831). As to the kind of experiment: JNK3 AlphaScreen Assay (AID 530; active = well fitted curve in either direction with a large enough effect, not every such curve was filed as active;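 also: kinase came from lysate of stimulated human HepG2 cells; signal reports phosphorylation of biotinylated GST-cJun 1-79 at Ser73 with 10 µM ATP; % is scaled to controls: 0 for no effect and ±100 for the full control effect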). Particulars: JNK3 lysate, c-Jun phosphorylation; series mostly up to 57.1 µM. Put shortly:
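Phosphorylation of biotinylated GST-cJun(1-79) at Ser73 is measured by AlphaScreen proximity luminescence. Enzyme is JNK3 in HepG2 lysates activated with interleukin-1beta and tumor necrosis factor alpha; ATP is 10 uM final.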

The target in assay [5] is 3',5'-cyclic-AMP phosphodiesterase 4B (Homo sapiens) (UniProt Q07343). Put plainly: qHTS Assay for Inhibitors of PDE-IV (AID 607; active = well fitted activation curve with a large enough effect in the main read-out, with a control signal flat, not every such curve was filed as active; also: % of control where 0% means no effect). Particulars: HEK293 ACTOne CNG channel cells, membrane potential fluorescence; series mostly up to 22.9 µM. Put shortly: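 Cell-based read-out of cAMP via a modified cyclic nucleotide-gated channel and membrane potential dye (535/590 nm) in HEK293 cells expressing PDE4 endogenously. Compounds tested up to 22.9 uM final; 100 uM RO 20-1724 reference.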
3',5'-cyclic-AMP phosphodiesterase 4B (Homo sapiens), sequence (Q07343 whole entry, looked up): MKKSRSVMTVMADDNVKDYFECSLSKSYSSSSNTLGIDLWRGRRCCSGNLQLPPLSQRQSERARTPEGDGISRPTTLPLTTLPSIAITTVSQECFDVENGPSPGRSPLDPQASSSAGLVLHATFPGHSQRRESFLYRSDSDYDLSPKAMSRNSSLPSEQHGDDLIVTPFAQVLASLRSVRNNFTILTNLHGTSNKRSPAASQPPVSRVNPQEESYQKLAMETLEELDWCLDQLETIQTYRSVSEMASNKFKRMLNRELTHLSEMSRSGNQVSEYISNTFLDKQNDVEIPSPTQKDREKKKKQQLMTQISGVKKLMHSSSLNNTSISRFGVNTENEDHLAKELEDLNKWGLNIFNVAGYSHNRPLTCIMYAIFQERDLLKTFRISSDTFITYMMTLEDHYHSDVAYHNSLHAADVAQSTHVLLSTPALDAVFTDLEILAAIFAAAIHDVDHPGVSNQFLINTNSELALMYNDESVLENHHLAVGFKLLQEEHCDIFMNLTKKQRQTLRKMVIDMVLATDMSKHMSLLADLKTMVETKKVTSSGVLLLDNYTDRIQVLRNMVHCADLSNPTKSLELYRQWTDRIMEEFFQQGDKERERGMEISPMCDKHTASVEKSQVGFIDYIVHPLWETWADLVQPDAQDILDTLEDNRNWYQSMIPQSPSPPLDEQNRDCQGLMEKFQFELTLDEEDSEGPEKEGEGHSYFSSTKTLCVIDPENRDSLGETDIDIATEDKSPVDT

Assay [6] addresses Guanine nucleotide-binding protein G(i) subunit alpha-1 (Homo sapiens) (UniProt P63096). As to the kind of experiment: qHTS Assay for Inhibitors of RGS12 GoLoco Motif Activity (Green Fluorophore) (AID 879).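 Also: 0% = labeled peptide with Gαi1 and full inhibition = labeled peptide alone without protein; negative values mean loss of peptide binding seen as reduced polarization.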 As to conditions: Galphai1/FITC-RGS12 GoLoco peptide, fluorescence polarization; series mostly up to 57.1 µM. In a few lines:
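A drop in FITC polarization marked displacement of the FITC-tagged RGS12 GoLoco peptide (10 nM) from Gαi1 (50 nM). Compounds were incubated 10 min at room temperature in Tris pH 7.5 buffer containing 150 mM NaCl, 0.1 mM GDP and 0.05% NP40; unlabeled peptide titration served as control.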

The target of assay [7] is Pyruvate kinase (Leishmania mexicana) (UniProt Q27686). Put plainly: qHTS Validation Assay for Inhibitors of Leishmania Mexicana Pyruvate Kinase (AID 945).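 Also: 0% = DMSO only neutral control wells.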 Particulars: purified L. mexicana pyruvate kinase, enzyme activity, E451W mutant enzyme; series mostly up to 57.5 µM. Put shortly:
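Luminescent ATP detection (PKLight) after a 1 h room-temperature reaction of 0.2 nM LmPYK E451W mutant with 0.5 mM PEP and 0.1 mM ADP at pH 7.2. Activity is normalized to DMSO-only control wells.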
(qHTS replaces the single test concentration by a dilution series.)

For assay [8], the target named is Pyruvate kinase PKM (Homo sapiens) (UniProt P14618). Put plainly: qHTS Assay for Activators of Human Muscle Pyruvate Kinase (AID 954; active = well fitted curve in the direction sought with a large enough effect, not every such curve was filed as active;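 also: 0% = uninhibited enzyme and -100% = no enzyme or full thiadiazolimine inhibition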). Particulars: purified human muscle pyruvate kinase, luciferase-coupled luminescence, 1 h; series mostly up to 57.5 µM. Put shortly: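 ATP production by PKM2 detected via luciferase luminescence after 1 h room-temperature reaction (0.1 nM enzyme, PEP at Km 0.5 mM, ADP 0.1 mM, pH 7.2 imidazole buffer). Inhibition scaled to no-enzyme control; activation referenced to 0.3 nM enzyme wells.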
Pyruvate kinase PKM (Homo sapiens), sequence (P14618 whole entry, looked up): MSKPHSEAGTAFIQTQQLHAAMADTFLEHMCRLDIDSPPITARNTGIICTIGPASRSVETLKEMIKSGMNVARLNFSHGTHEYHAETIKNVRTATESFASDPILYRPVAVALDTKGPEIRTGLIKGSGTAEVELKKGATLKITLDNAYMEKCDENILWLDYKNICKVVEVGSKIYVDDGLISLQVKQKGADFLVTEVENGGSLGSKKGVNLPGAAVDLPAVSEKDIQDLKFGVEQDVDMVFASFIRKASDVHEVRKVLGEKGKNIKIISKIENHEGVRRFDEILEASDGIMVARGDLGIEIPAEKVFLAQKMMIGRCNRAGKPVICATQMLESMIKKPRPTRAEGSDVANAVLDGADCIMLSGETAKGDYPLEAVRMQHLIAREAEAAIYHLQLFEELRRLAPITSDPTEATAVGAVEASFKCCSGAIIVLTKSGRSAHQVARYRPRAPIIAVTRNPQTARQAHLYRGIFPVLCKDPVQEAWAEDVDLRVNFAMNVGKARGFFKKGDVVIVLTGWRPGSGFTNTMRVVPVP

For assay [9], the target named is alpha-glucosidase (Oryza sativa, rice) (UniProt Q653V4). As to the kind of experiment: Counterscreen for Glucocerebrosidase Inhibitors: qHTS Assay for Rice alpha-Glucosidase at pH 5.0 (AID 997).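 Also: 0% = full activity with enzyme and -100% = basal without enzyme.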 As to conditions: rice alpha-glucosidase enzyme activity; series mostly up to 76.9 µM. Put shortly: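 Endpoint fluorogenic assay at pH 5.0: compounds (0.7 nM to 77 uM) titrated against 4 nM rice enzyme and 400 uM 4-MU-alpha-glucoside for 20 min at room temperature; NaOH/glycine stop, read ex 365/em 440 nm, Hill-fitted AC50.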

Assay [10] can be described thus: qHTS Assay for Lipid Storage Modulators (AID 1519; calls by dose curve). As to conditions: Drosophila S3 cells, BODIPY lipid droplet/cell ratio, laser cytometry, cells loaded with oleic acid; for activity change, negative = inhibition: at 25.7 µM (top of the series). Put shortly: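 Cells seeded at 5,000 per well were treated with compounds over a concentration series and loaded with oleic acid (400 uM, as added). Lipid droplet fluorescence (488 nm excitation, 500-530 nm channel) was read by laser-scanning cytometry and normalized to 20 uM Triacsin C.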

The target in assay [11] is ATP-dependent 6-phosphofructokinase (Trypanosoma brucei brucei) (UniProt O15648). As to the kind of experiment: qHTS Assay to Find Inhibitors of T. brucei phosphofructokinase: hit validation (AID 492961).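 Also: luminescence reports ADP formed as PFK phosphorylates fructose-6-phosphate with ATP; % is scaled to controls: 0 for no effect and ±100 for the full control effect.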 Particulars: T. brucei PFK, ADP-Glo luminescence; series mostly up to 24.3 µM. In a few lines: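 Reaction: 0.1 M triethanolamine pH 8.0, 5 mM MgCl2, F6P 0.5 mM, ATP 0.1 mM, PFK 1.25 nM, 45 min RT. Read-out: ADP-Glo luminescence. Analysis: concentration-response fits, classed by r2 and efficacy.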

The target in assay [12] is Luciferin 4-monooxygenase (Photinus pyralis) (UniProt P08659). As to the kind of experiment: Biochemical firefly luciferase enzyme assay for NPC (AID 624030).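 Also: purified P. pyralis luciferase at 10 nM with luciferin and ATP substrate; 0% = DMSO and -100% = full luciferase inhibition by PTC124 control; nearly all actives have a fitted effect of over 70% in size.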 Particulars: purified P. pyralis luciferase, luminescence, 5 min; series mostly up to 58.6 µM. In a few lines:
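Counter-screen for direct inhibition of the luciferase enzyme by approved-drug library compounds, run at 10 nM enzyme in 50 mM Tris acetate (final). Luminescence was read within 5 min of enzyme-buffer addition and normalized to PTC124 versus DMSO (0%).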

Assay [13] can be described thus: qHTS profiling for inhibitors of Plasmodium falciparum proliferation (AID 504749).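 Also: 0% = DMSO vehicle and full inhibition = artemisinin control; nearly all actives have a fitted effect of over 60% in size.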 Particulars: P. falciparum in erythrocytes, SYBR Green DNA, 72 h. Put shortly: (§1)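 Quantitative HTS: compounds pinned into medium, infected erythrocytes added (0.3% parasitemia, 2.5% hematocrit), 72 h culture at 37 C under 5% CO2. Saponin/Triton lysis with SYBR Green I, overnight RT, then fluorescence read.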

The test system of another assay is AS120. Described as above. Particulars: P. falciparum in erythrocytes, SYBR Green DNA, 72 h; series mostly up to 28.7 µM. In a few lines: as §1
The test system of the next assay is CP238. Described as above. As to conditions: P. falciparum in erythrocytes, SYBR Green DNA, 72 h; series mostly up to 12.8 µM. Put shortly:
as §1

The subject of the next assay is FAB9. The description is as above. Particulars: P. falciparum in erythrocytes, SYBR Green DNA, 72 h; series mostly up to 12.8 µM. Put shortly: as §1
In assay [14] the target is Ubiquitin carboxyl-terminal hydrolase 1 (Homo sapiens) (UniProt O94782). Put plainly: Inhibitors of USP1/UAF1: Pilot qHTS (AID 504865). Also: nearly all actives have a fitted effect of over 35% in size. Also: potency is read from the fitted curve at half-maximal effect. As to conditions: purified USP1/UAF1, Ub-rhodamine cleavage fluorescence; series mostly up to 54.9 µM. In a few lines: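 1nM USP1/UAF1 + cpd, 15 min RT; start w/ Ub-Rho 150nM final; kinetic FL 480/540 nm, 6 reads q60 s. Buffer 50mM HEPES pH 7.8, 0.5mM EDTA, 1mM TCEP, 0.01% Tween-20, 0.1 mg/ml BSA.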
Ubiquitin carboxyl-terminal hydrolase 1 (Homo sapiens), sequence (O94782 whole entry, looked up): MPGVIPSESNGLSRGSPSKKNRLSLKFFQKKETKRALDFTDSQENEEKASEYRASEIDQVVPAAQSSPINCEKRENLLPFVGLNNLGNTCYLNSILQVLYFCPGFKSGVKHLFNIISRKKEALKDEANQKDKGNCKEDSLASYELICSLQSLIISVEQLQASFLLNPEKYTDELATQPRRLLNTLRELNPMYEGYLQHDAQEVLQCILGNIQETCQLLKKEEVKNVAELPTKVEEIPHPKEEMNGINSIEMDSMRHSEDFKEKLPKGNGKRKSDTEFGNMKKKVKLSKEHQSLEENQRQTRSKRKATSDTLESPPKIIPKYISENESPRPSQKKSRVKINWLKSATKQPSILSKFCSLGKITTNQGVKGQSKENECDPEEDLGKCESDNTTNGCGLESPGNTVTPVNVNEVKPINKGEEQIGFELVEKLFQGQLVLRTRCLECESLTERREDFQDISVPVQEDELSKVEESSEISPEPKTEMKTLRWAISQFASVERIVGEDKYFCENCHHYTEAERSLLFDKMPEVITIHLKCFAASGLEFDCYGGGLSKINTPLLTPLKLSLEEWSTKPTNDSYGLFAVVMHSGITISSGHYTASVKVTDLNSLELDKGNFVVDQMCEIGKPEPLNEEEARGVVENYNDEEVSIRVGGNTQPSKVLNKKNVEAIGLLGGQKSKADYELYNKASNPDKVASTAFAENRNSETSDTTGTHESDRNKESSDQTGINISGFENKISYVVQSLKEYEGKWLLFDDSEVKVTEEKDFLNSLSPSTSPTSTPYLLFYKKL

Assay [15] in a line: NFAT Signaling Pathway (AID 444; active = well fitted curve in either direction with a large enough effect, not every such curve was filed as active). Particulars: Jurkat NFAT-bla M1, carbachol, beta-lactamase ratio, 5 h; at 7.69 µM (top of the series) unless noted. Put shortly: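 Jurkat cells carrying an NFAT-driven β-lactamase reporter and co-transfected muscarinic M1 receptor were treated with compound plus carbachol (1 uM final, an EC50 level) for 5 h at 37 °C. CCF4 loading followed for 1 h at RT; 460/530 nm ratio gave %activity.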

Assay [16] has as its target Glucocorticoid receptor (Homo sapiens) (UniProt P04150). As to the kind of experiment: GR-GFP Redistribution (AID 450;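 active = compounds whose dose series gives a full or clear partial fitted curve of increased nuclear translocation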; also: potency is read from the fitted curve at half-maximal effect). As to conditions: U2OS GR-GFP nuclear translocation, laser cytometry, 2 h.
Assay [17] has the same target. As to the kind of experiment: GR-EFC Redistribution (AID 451; calls by dose curve; also: potency is read from the fitted curve at half-maximal effect). As to conditions: CHO-K1 GR-EFC translocation, beta-gal luminescence, 2 h. Put shortly: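 CHO-K1 cells stably expressing nuclear-localized β-gal enzyme acceptor and GR fused C-terminally to the enzyme donor fragment; ligand-driven nuclear translocation restores β-gal by complementation. Compounds titrated up to 46 uM final, 2 h at 37 °C; luminescence read.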

[18] abbreviates: measured here: cell count channel max response.
Where [19] appears, read: measured here: lipid channel max response.
The mark [20] stands for this setting: at 7.69 µM (top of the series) unless noted.

Guanine nucleotide-binding protein G(i) subunit alpha-1 (Homo sapiens), sequence (P63096 whole entry, looked up): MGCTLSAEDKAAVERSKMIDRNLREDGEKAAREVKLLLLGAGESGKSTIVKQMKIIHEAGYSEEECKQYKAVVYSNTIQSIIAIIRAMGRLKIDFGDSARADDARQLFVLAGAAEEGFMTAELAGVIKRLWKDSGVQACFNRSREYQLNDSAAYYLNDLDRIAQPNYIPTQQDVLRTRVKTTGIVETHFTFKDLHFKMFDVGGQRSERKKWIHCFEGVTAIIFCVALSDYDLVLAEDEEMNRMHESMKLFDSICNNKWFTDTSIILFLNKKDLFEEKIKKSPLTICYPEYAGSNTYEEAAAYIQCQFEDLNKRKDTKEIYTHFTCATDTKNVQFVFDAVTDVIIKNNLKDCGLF
Cytochrome P450 1A2 (Homo sapiens), sequence (P05177 whole entry, looked up): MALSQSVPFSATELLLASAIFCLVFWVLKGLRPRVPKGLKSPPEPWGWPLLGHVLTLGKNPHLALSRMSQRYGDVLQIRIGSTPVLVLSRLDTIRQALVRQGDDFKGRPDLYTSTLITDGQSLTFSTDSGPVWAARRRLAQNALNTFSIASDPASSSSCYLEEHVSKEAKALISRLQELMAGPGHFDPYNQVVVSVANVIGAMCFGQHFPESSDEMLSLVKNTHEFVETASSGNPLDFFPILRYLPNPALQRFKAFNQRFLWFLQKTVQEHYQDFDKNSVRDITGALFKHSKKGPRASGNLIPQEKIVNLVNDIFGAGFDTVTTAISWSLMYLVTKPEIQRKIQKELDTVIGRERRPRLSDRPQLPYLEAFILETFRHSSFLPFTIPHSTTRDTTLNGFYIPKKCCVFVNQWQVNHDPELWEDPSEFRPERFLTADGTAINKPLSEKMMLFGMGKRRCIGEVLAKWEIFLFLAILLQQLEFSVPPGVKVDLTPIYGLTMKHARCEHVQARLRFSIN
Pyruvate kinase (Leishmania mexicana), sequence (Q27686 2-499 E452W): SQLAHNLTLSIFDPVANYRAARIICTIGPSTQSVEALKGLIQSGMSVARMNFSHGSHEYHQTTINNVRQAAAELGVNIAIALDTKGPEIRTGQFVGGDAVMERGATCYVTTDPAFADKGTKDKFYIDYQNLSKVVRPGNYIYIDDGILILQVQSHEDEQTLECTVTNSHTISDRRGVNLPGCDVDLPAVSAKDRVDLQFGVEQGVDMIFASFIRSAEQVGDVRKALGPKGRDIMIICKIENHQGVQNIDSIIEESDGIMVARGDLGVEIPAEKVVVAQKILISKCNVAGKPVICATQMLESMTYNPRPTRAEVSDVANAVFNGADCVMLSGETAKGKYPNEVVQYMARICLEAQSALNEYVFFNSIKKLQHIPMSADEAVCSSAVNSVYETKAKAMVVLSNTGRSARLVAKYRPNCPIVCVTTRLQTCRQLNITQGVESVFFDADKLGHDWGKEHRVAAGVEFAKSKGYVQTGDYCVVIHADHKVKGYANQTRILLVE
Luciferin 4-monooxygenase (Photinus pyralis), sequence (P08659 whole entry, looked up): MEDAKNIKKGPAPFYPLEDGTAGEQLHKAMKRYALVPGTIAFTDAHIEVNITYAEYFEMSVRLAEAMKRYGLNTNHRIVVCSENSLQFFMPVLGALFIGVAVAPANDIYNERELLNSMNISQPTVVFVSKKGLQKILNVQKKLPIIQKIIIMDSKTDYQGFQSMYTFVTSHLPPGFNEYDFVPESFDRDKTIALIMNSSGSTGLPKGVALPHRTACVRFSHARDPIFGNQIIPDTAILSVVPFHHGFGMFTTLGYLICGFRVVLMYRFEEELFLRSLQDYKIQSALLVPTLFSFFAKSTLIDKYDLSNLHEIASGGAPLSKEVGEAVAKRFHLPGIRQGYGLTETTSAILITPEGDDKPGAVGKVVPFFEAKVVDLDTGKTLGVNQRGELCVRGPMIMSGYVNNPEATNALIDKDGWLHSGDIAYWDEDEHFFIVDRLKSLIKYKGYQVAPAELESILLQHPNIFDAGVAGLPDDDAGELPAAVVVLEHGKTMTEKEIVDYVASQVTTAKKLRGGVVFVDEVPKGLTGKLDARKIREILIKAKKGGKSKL
Glucocorticoid receptor (Homo sapiens), sequence (P04150 whole entry, looked up, the tested form may be a part): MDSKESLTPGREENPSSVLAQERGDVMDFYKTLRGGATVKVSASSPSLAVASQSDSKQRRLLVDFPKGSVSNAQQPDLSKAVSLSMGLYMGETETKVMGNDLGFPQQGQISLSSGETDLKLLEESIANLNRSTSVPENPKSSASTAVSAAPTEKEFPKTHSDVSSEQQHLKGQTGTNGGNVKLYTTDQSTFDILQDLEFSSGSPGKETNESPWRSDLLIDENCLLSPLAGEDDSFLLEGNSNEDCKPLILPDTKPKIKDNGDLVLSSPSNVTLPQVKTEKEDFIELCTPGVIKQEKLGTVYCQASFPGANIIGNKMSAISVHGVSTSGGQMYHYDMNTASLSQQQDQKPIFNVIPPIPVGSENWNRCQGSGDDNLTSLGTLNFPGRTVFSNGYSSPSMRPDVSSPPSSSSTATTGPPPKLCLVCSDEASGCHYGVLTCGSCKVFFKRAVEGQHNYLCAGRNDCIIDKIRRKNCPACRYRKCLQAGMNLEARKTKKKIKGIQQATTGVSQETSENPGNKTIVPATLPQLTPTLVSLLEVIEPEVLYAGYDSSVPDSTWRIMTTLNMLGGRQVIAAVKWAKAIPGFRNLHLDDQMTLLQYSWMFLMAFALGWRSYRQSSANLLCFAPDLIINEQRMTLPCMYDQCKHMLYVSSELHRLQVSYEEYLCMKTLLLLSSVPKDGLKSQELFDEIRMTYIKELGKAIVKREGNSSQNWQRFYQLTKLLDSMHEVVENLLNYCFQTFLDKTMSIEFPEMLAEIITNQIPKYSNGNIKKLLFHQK

Consider `C[C@@H]1COc2c(N3CCN(C)CC3)c(F)cc3c(=O)c(C(=O)O)cn1c23`, for which the figures for the activity change, negative = inhibition in assay [1] (at 17.2 µM (top of the series)), in [1] (at 38 µM (top of the series)) and in assay [10] were -1.23% (inactive), 11.6% (inactive) and -0.7% (inactive), respectively. Besides, the Potency entry (in assay [2]; in assay [4]; in assay [5]; in assay [6]; with AS120; in the assay on CP238) was “inactive” each time. In the assay with FAB9, the Potency entry was “inactive”. Further, the activity, negative = inhibition in [3] (at 17.2 µM (top of the series)) is 4.46% (inactive); in [3] (at 38 µM (top of the series)), -5.77% (inactive); in [13] (at 28.7 µM (top of the series), parasite line A) it was 3.1% (inactive); in [13] (at 28.7 µM (top of the series), parasite line B), 11.1% (inactive). Also, the result in assay [7], in assay [8], in assay [9], in assay [11] and in assay [12] was inactive. For the same compound, the max response in assay [10] (setting [18]) was -7.85%; in assay [10] (setting [19]), -10.5%.

On to `CN(C)CCO[C@](C)(c1ccccc1)c1ccccn1`, for which the activity change, negative = inhibition in [1] (at 17.2 µM (top of the series)) is 4.7% (inactive); in assay [1] (at 38 µM (top of the series)) it was 3.93% (inactive); in assay [10] it was 0.849% (inactive). Moreover, the Potency result in assay [2], in assay [4], in [5], in assay [6] and in assay [14] was “inactive” in each case. Moreover, the activity, negative = inhibition was -3.9% (inactive) in assay [3] (at 17.2 µM (top of the series)) and 8.94% (inactive) in [3] (at 38 µM (top of the series)). Further, the compound was classed as inactive in [7], in [8], in assay [9] and in assay [12]. Further, the max response in [10] (setting [18]) worked out at 16.6%; in assay [10] (setting [19]) it was 17.9%.

On to `CN(C)CC[C@H](c1ccc(Br)cc1)c1ccccn1`, for which the activity change, negative = inhibition in assay [1] (at 17.2 µM (top of the series)) is 0.671% (inactive); in assay [1] (at 38 µM (top of the series)), 15.7% (inactive) and 25.3% (inactive); in [10], -2.32% (inactive). Also, the Potency result in [2], in [4], in assay [5], in assay [6] and in assay [14] was “inactive” throughout. In addition, the activity, negative = inhibition in [3] (at 17.2 µM (top of the series)) was -5.49% (inactive); in assay [3] (at 38 µM (top of the series)) it was -29.8% (inactive). The compound was called inactive in assay [7], in assay [8] and in assay [9]. Also, the max response is -4.35% in assay [10] (setting [18]) and -5.95% in assay [10] (setting [19]).

For the compound `CN(C)[C@H]1C(=O)C(C(=O)NCN2CCCC2)=C(O)[C@]2(O)C(=O)C3=C(O)c4c(O)cccc4[C@@](C)(O)[C@H]3C[C@@H]12`, the activity change, negative = inhibition was 4.94% [at 17.2 µM] (inactive) in [1] (setting [20]), -7.08% [at 17.2 µM] (inactive) in assay [15] and -2.08% (inactive) in [10]. Also, the Potency result (in assay [2]; in assay [4]; in assay [5]; with AS120; in the assay on CP238; in the assay with FAB9) was “inactive” in each case. Also, the activity, negative = inhibition in assay [3] (setting [20]) was 7.95% [at 17.2 µM] (inactive); in assay [13] (at 12.8 µM (top of the series), parasite line A), -2.6% (inactive); in assay [13] (at 12.8 µM (top of the series), parasite line B) it was 2.5% (inactive). In addition, the figures for the Potency in assay [16], in assay [17] and in assay [14] were > 20.6 µM (inactive), > 20.6 µM (inactive) and 28.2 µM (active), respectively. Also, the max response in assay [10] (setting [18]) was -14%; in assay [10] (setting [19]) it was -16.5%. In addition, the outcome in assay [11] and in [12] was inactive.
